Data as given in ChEMBL document CHEMBL1961873, “Compounds: GSK PKIS; Assays: Nanosyn kinase panel” (2012).

Key:
[1] = molecular target: Serine/threonine-protein kinase MARK2 (Homo sapiens) (UniProt Q7KZI7); conditions: at 1 µM
[2] = molecular target: PAS domain-containing serine/threonine-protein kinase (Homo sapiens) (UniProt Q96RG2); conditions: at 0.1 µM
[3] = molecular target: PAS domain-containing serine/threonine-protein kinase (Homo sapiens) (UniProt Q96RG2); conditions: at 1 µM
[4] = molecular target: Phosphorylase b kinase gamma catalytic chain, skeletal muscle/heart isoform (Homo sapiens) (UniProt Q16816); conditions: at 0.1 µM
Sequence of Phosphorylase b kinase gamma catalytic chain, skeletal muscle/heart isoform (Homo sapiens) (Q16816 whole entry, looked up, canonical isoform): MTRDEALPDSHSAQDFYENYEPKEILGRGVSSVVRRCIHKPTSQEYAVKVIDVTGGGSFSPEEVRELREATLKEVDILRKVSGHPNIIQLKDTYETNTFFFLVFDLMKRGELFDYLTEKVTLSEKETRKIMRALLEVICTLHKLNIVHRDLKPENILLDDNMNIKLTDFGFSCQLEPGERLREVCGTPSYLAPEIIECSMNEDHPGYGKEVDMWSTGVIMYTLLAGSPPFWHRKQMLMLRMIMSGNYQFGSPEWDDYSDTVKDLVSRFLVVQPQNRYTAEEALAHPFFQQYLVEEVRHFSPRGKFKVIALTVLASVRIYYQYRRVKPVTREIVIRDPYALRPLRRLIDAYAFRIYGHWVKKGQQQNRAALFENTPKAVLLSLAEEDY

[5] = molecular target: Phosphorylase b kinase gamma catalytic chain, skeletal muscle/heart isoform (Homo sapiens) (UniProt Q16816); conditions: at 1 µM
[6] = molecular target: T1, Phosphorylase b kinase gamma catalytic chain, liver/testis isoform (Homo sapiens) (UniProt P15735); conditions: at 0.1 µM
T1 sequence (whole entry): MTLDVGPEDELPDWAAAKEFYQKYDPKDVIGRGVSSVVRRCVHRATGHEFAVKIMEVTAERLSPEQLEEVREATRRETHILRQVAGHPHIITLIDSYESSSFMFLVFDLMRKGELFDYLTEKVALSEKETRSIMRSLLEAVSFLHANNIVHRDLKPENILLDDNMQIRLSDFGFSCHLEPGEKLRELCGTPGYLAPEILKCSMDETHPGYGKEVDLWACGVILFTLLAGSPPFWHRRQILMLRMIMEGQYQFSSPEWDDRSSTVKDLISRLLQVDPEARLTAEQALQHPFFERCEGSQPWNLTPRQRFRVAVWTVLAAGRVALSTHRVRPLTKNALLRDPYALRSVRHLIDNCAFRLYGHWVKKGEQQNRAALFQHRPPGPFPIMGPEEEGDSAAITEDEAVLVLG

[7] = molecular target: T1, Phosphorylase b kinase gamma catalytic chain, liver/testis isoform (Homo sapiens); conditions: at 1 µM
[8] = molecular target: Serine/threonine-protein kinase pim-1 (Homo sapiens) (UniProt P11309); conditions: at 0.1 µM
Sequence of Serine/threonine-protein kinase pim-1 (Homo sapiens) (P11309 whole entry, looked up): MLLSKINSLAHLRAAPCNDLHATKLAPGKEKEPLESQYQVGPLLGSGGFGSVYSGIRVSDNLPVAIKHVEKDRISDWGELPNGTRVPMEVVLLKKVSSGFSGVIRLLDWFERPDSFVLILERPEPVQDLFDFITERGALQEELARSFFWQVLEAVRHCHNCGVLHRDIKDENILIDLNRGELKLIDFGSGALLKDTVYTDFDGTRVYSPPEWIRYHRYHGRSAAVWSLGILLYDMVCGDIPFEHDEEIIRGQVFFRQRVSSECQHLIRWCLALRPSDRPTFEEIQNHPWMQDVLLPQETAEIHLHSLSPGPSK

[9] = molecular target: Serine/threonine-protein kinase pim-1 (Homo sapiens) (UniProt P11309); conditions: at 1 µM
[10] = molecular target: Serine/threonine-protein kinase pim-2 (Homo sapiens) (UniProt Q9P1W9); conditions: at 0.1 µM
[11] = molecular target: Serine/threonine-protein kinase pim-2 (Homo sapiens) (UniProt Q9P1W9); conditions: at 1 µM
[12] = molecular target: Serine/threonine-protein kinase pim-3 (Homo sapiens) (UniProt Q86V86); conditions: at 0.1 µM
[13] = molecular target: Serine/threonine-protein kinase pim-3 (Homo sapiens) (UniProt Q86V86); conditions: at 1 µM
[14] = molecular target: T2, MAP kinase-activated protein kinase 5 (Homo sapiens) (UniProt Q8IW41); conditions: at 0.1 µM
T2 sequence (whole entry): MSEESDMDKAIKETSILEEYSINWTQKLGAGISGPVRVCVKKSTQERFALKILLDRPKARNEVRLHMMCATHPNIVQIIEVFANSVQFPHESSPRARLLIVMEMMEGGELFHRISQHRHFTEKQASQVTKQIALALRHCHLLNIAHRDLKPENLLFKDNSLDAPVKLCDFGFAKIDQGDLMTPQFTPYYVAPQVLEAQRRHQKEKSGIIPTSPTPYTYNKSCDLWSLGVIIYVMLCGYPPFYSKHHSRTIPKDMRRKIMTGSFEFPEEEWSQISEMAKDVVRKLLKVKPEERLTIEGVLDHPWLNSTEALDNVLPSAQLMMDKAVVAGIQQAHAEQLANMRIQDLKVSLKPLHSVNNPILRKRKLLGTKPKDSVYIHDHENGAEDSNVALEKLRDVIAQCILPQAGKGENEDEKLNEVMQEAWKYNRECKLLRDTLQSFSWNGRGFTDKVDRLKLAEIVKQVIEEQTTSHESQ

[15] = molecular target: T2, MAP kinase-activated protein kinase 5 (Homo sapiens); conditions: at 1 µM
[16] = molecular target: Serine/threonine-protein kinase SIK1 (Homo sapiens) (UniProt P57059); conditions: at 0.1 µM
Sequence of Serine/threonine-protein kinase SIK1 (Homo sapiens) (P57059 whole entry): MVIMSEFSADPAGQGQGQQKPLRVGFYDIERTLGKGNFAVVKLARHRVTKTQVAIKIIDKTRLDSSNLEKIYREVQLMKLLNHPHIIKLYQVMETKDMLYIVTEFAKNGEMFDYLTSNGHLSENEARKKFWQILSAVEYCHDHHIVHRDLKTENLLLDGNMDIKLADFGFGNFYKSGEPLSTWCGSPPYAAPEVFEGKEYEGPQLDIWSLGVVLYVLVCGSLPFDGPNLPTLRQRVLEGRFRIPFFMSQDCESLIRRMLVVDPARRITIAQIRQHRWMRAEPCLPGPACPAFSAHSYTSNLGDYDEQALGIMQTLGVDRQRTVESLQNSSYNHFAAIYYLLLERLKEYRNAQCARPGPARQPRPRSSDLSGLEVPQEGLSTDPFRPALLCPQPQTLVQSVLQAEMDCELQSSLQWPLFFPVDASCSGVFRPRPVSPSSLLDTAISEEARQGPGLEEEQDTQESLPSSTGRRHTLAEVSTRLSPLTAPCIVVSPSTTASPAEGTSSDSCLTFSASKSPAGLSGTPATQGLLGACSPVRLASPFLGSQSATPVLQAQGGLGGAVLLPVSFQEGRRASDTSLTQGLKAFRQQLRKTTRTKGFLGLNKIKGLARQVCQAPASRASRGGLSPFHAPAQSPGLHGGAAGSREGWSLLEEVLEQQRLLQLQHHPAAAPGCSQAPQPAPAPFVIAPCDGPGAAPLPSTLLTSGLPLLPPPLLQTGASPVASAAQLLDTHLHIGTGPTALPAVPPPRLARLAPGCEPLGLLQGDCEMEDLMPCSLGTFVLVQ

[17] = molecular target: Serine/threonine-protein kinase SIK1 (Homo sapiens) (UniProt P57059); conditions: at 1 µM
[18] = molecular target: Serine/threonine-protein kinase SIK2 (Homo sapiens) (UniProt Q9H0K1); conditions: at 0.1 µM
Sequence of Serine/threonine-protein kinase SIK2 (Homo sapiens) (Q9H0K1 whole entry, looked up): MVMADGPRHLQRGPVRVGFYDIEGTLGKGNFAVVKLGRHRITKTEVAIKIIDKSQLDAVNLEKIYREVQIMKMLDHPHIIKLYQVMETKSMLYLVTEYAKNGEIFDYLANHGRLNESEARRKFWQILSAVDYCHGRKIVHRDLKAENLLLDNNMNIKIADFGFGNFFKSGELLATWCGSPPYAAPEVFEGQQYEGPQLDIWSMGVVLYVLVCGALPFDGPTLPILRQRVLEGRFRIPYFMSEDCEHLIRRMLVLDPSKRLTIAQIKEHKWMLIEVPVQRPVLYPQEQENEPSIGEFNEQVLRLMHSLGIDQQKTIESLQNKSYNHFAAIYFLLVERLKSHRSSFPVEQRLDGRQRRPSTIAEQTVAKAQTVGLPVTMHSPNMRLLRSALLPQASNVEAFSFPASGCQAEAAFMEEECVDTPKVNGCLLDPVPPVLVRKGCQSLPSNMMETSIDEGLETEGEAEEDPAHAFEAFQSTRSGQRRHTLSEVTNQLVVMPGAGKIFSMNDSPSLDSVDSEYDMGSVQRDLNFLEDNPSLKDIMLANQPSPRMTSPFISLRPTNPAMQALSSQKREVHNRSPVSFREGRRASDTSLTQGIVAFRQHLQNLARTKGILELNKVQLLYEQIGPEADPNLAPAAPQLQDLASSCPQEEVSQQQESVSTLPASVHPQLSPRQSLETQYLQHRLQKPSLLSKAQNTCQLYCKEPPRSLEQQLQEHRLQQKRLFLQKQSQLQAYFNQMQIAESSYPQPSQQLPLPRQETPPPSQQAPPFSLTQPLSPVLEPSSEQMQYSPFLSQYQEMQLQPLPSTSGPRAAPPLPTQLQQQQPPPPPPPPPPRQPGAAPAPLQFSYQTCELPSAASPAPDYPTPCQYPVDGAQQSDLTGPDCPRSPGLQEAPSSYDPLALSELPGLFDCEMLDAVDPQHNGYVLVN

[19] = molecular target: Serine/threonine-protein kinase SIK2 (Homo sapiens) (UniProt Q9H0K1); conditions: at 1 µM
[20] = molecular target: T3, Serine/threonine-protein kinase TBK1 (Homo sapiens) (UniProt Q9UHD2); conditions: at 0.1 µM;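 note: values are the mean TBK1 inhibition, taken from the GSK PKIS screening data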
T3 sequence (whole entry): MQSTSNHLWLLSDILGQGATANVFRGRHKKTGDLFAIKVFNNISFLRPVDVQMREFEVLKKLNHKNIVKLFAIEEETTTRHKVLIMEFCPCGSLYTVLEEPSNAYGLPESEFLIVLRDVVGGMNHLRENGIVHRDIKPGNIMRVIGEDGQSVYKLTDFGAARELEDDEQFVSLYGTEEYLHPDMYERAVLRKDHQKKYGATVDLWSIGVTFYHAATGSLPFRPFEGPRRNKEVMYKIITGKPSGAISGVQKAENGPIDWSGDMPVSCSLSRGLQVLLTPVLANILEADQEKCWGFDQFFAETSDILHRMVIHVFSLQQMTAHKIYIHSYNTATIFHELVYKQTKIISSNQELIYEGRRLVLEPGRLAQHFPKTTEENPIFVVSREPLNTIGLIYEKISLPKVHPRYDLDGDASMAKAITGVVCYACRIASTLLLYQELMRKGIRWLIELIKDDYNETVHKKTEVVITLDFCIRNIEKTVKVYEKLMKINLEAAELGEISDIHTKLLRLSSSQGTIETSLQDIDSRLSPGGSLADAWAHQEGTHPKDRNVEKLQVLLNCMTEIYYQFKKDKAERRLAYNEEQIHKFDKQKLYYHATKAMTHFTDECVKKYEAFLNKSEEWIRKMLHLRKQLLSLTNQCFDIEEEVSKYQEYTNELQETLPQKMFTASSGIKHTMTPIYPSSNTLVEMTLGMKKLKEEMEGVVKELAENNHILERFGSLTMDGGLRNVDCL

Sequence of PAS domain-containing serine/threonine-protein kinase (Homo sapiens) (Q96RG2 whole entry, the tested form may be a part, canonical isoform): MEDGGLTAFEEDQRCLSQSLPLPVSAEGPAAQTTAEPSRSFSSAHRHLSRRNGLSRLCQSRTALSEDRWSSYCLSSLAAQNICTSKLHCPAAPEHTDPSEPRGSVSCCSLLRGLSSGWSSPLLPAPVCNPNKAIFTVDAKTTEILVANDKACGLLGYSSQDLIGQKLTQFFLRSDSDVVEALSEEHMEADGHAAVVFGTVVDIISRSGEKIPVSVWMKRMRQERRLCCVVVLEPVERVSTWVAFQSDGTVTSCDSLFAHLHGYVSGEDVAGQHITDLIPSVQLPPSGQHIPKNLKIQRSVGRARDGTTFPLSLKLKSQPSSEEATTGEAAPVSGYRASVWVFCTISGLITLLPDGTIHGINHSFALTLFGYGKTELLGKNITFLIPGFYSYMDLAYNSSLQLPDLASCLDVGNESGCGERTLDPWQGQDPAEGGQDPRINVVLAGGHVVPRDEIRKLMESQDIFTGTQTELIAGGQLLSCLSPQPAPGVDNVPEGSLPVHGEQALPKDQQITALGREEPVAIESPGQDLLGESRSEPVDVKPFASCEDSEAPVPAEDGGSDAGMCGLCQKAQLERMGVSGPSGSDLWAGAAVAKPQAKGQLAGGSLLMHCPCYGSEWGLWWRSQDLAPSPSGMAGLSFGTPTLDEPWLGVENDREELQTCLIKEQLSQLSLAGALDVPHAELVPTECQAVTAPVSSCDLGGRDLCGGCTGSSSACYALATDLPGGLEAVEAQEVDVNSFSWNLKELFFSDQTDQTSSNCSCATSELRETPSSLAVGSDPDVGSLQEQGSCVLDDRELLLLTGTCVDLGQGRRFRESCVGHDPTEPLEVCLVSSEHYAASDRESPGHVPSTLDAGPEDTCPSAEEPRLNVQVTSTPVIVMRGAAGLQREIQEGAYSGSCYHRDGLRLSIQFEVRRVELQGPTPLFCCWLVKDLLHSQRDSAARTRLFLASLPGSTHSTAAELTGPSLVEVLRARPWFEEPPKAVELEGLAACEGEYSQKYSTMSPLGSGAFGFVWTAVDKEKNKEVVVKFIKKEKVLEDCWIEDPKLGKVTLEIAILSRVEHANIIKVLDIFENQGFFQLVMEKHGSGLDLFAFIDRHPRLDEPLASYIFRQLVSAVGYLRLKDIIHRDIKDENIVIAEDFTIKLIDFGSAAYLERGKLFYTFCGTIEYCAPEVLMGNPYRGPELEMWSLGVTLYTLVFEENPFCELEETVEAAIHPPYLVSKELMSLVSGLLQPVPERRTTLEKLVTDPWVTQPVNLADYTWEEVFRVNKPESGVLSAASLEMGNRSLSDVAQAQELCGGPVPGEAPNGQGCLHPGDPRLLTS
Sequence of Serine/threonine-protein kinase MARK2 (Homo sapiens) (Q7KZI7 whole entry, the tested form may be a part): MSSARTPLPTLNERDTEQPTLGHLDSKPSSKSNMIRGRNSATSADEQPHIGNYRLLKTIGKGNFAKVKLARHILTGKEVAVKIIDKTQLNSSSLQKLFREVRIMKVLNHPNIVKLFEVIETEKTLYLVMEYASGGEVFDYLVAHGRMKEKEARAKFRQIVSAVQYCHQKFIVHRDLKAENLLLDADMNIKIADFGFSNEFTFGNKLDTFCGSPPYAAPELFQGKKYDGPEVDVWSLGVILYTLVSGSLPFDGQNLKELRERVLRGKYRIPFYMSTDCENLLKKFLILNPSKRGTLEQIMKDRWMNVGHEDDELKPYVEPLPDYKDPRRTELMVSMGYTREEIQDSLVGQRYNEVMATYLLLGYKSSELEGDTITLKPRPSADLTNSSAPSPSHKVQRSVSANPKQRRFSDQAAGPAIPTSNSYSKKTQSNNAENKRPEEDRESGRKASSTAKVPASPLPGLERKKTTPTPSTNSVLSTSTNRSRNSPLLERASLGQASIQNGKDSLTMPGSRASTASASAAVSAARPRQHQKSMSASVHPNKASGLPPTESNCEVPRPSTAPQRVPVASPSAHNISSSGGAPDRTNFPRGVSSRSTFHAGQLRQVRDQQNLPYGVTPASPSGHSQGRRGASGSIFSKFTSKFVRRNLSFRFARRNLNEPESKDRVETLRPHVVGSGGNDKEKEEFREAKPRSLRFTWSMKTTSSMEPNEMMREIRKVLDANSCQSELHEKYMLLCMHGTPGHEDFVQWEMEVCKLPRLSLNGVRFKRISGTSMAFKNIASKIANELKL

SMILES | inhibition [1] [%] | inhibition [2] [%] | inhibition [3] [%] | inhibition [4] [%] | inhibition [5] [%] | inhibition [6] [%] | inhibition [7] [%] | inhibition [8] [%] | inhibition [9] [%] | inhibition [10] [%] | inhibition [11] [%] | inhibition [12] [%] | inhibition [13] [%] | inhibition [14] [%] | inhibition [15] [%] | inhibition [16] [%] | inhibition [17] [%] | inhibition [18] [%] | inhibition [19] [%] | inhibition [20] [%]
CCS(=O)(=O)c1ccc(OC)c(Nc2ncc(-c3cccc(C(C)=O)c3)o2)c1 | -4.12 | 0.37 | 2.34 | 1.7 | 10.4 | 3.37 | 6.45 | 0.82 | 1.66 | -0.72 | -0.01 | 0.38 | 4.79 | 1.84 | 2 | 6.02 | 15.1 | 3.14 | 14 | 0.54
COc1cccc(-n2ncc3c(N/N=C/c4ccc(C(=O)NCCN(C)C)cc4)ncnc32)c1 | 11.9 | 0.59 | -0.48 | 5.75 | 30.5 | 3.32 | 7.38 | 1.53 | 8.23 | 0.17 | 0.88 | 0.5 | 3.82 | 0.76 | 0.52 | 18.3 | 61.2 | 34.6 | 76 | 2.76
Fc1ccc(Nc2nccc(-c3c(-c4ccc(C(F)(F)F)cc4)nn4ncccc34)n2)cc1F | 2.64 | 0.46 | -1.14 | -0.56 | 1.84 | 3.81 | 0.35 | 1.07 | 0.89 | 0.92 | 5.02 | -0.88 | -1 | 0.6 | -0.23 | 5.43 | 3.1 | 3.76 | 2.08 | -0.07
O=C(O[C@H]1CN[C@H](C#Cc2cc3ncnc(Nc4ccc5c(cnn5Cc5ccccc5)c4)c3s2)C1)N1CCOCC1 | 1.58 | 1.66 | 0.95 | 2.11 | 6.5 | -0.83 | -1.47 | -1.14 | -0.83 | -0.43 | -0.51 | -0.77 | -0.59 | -0.48 | -1.44 | -1.61 | -0.04 | -3.57 | 1.23 | -0.69
Cn1c(-c2nonc2N)nc2cnccc21 | 4.69 | 0.4 | -0.76 | 1.82 | 0.15 | 4.05 | 1.59 | 2.15 | 16.4 | -0.31 | 1.87 | -0.24 | 7.16 | 1.23 | 0.93 | 4.82 | 8.47 | 5.17 | -0.26 | 1.34
CS(=O)(=O)CCNCc1ccc(-c2ccc3ncnc(Nc4ccc(OCc5ccccc5)cc4)c3c2)o1 | 1.67 | 0.96 | 0.95 | 4.83 | 4.75 | 4.78 | 4.2 | 1.47 | 1.03 | 0.19 | 0.74 | 0.79 | 1.6 | 1.45 | 1.42 | 4.11 | 9.04 | 3.65 | 6.41 | 3.64
Cc1cc(O)cc(C)c1/C=C/c1cncc(C(N)=O)c1 | 1.96 | 0.45 | -0.18 | 3.36 | 2.58 | 2.43 | 0.42 | 0.11 | 0.65 | 0.8 | 0.5 | -0.22 | -1.42 | 0.25 | -0.19 | 48.9 | 89 | 6.79 | 37.5 | 2.21
COc1cc(N2CCN(C(C)C)CC2)ccc1Nc1nc(Nc2cccc(F)c2C(=O)O)c2cc[nH]c2n1 | 3.36 | 0.65 | 0.52 | 8.07 | 39.8 | 6.18 | 19.9 | -0.13 | 1.42 | 0.01 | 0.53 | 1 | 5.92 | 1.35 | 2.28 | 2.77 | 7.48 | 5.27 | 4.22 | 4.45
NS(=O)(=O)c1ccc(N/N=C2\C(=O)Nc3cccc(CCc4ccncc4)c32)cc1 | 4.73 | 1.68 | 1 | 4.94 | 11.7 | 0.33 | -0.92 | 0.54 | 1.13 | 0.11 | 0.64 | 0.22 | 0.75 | 0.36 | 0.28 | 1.17 | 2.64 | 2.91 | -0.94 | 1.99
NS(=O)(=O)c1cccc(N/C=C2\C(=O)Nc3ccccc32)c1 | 12.6 | -0.26 | -1.04 | 7.73 | 33.3 | 5.62 | 13.4 | 0.75 | 0.73 | -0.33 | 0.69 | -0.71 | -2.38 | 1.17 | 1.53 | 5.29 | 10.8 | -0.72 | 11.3 | 3.79
COC(=O)Nc1nc2ccc(Oc3ccc(NC(=O)Nc4cc(C(F)(F)F)ccc4F)cc3)cc2s1 | -0.26 | -0.29 | -0.57 | -9.77 | 1.81 | -0.83 | -1.17 | 0.9 | 1.19 | -0.21 | 0.12 | 0.39 | 0.5 | 0.07 | -0.36 | -0.78 | 0.54 | 0.97 | -6.65 | -0.35
COc1cc(N2CCN(C(C)C)CC2)ccc1Nc1nc(Nc2cccc3ncccc23)c2cc[nH]c2n1 | 1.39 | -0.26 | -0.72 | 2.93 | 28.6 | -1.68 | 0.96 | 0.12 | 0.51 | -0.9 | 0.36 | -0.71 | 0.17 | 0.21 | -0.62 | -2.95 | 0.48 | -4.22 | 3.12 | -0.11
CCn1c(-c2nonc2N)nc2cncc(C(=O)NCCNC)c21 | 14 | 0.06 | 3.5 | 4.55 | 7.35 | 5.01 | 6.69 | 46.4 | 87 | 1.81 | 18.8 | 26.3 | 69.3 | 1.39 | 1.58 | 3.17 | 9.07 | 2.51 | 6.02 | 4.08
CCOc1ccc2c(-c3ccnc(Nc4cc(OC)cc(C(F)(F)F)c4)n3)cnn2n1 | 1.23 | 0 | 0.64 | 1.57 | 0.94 | 0.61 | 0.99 | 0.51 | -0.17 | -0.46 | -0.11 | 1.13 | 1.42 | -0.27 | -0.8 | 2.02 | 6.72 | -0.16 | 2.02 | -0.57
CNC(=O)c1sc(-n2cnc3cc(OC)c(OC)cc32)cc1OCc1ccccc1C(F)(F)F | 1.67 | 0.35 | 0.79 | 4.21 | 3.69 | 5.8 | 5.01 | -0.73 | -0.07 | 0.37 | 0.56 | -0.77 | -0.33 | 1.17 | 1.03 | 5.73 | 11.3 | 7.24 | 8.75 | 1.68
COC(=O)Nc1nc2cc(Oc3ccc(NC(=O)Nc4ccccc4)cc3)ccc2[nH]1 | -0.9 | 0.34 | 1.02 | 4.15 | 5.64 | 4.43 | 6.25 | -0.24 | 0.02 | 0.15 | 0.64 | -0.27 | 0.79 | 1.73 | 2.59 | 1.17 | 7.79 | 1.28 | 9.23 | -0.2
CNC(=O)c1ncccc1Nc1nc(Nc2cc3c(cc2OC)CCCN3C(=O)CN(C)C)nc2[nH]ccc12 | 4.82 | 0.42 | -3.51 | 5.77 | 26.6 | 5.37 | 3.8 | 18.9 | 65.9 | 1.04 | 5.43 | 2.42 | 22.6 | 0.95 | 0.65 | 4.63 | 6.54 | 3.05 | 0.1 | 5.66
c1cnn2ncc(-c3ccnc(NCCCN4CCOCC4)n3)c2c1 | -1.01 | -1.6 | -2.98 | 4.51 | 4.16 | 4.4 | 2.46 | -0.24 | 1.23 | -0.27 | -1.06 | -0.56 | -0.85 | 1.09 | 1.07 | 3.47 | 6.56 | 3.35 | 2.87 | 0.82
CCN1CCC(C(=O)Nc2n[nH]c3nnc(-c4cccc(F)c4F)cc23)CC1 | 1.95 | 1.35 | 0.26 | 1.99 | 4.68 | -0.86 | -1.05 | -0.82 | 0.91 | 0.04 | 0.25 | -0.6 | 2.08 | 0.03 | -0.34 | -3.64 | 0.15 | -2.38 | -0.5 | 0.48
